Results published in the supplement of paper PMC3545927.
The list shows a part of the results. The hit rate among all sequences tested is not known here.

Target: furin, P09958
Assay: furin cleavage Z-score vs untreated control; higher = more cleavage, active = 3.5 or more, inactive = 1 or less, 8 variable residues between constant flanks
How it was run: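 The cleavage Z-score was derived for purified furin acting on 8-mer peptides held on magnetic beads and fused to a cDNA oligonucleotide. Digests lasted 7.5, 15 or 30 min at 1:10 enzyme:substrate in 50 mM HEPES pH 7.5 with CaCl2 and NaCl. Sequencing counts of released DNA, log-transformed against furin-free reactions, were lowess-adjusted and scaled by median absolute deviation.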

Sequence of furin, P09958 (P09958 whole entry): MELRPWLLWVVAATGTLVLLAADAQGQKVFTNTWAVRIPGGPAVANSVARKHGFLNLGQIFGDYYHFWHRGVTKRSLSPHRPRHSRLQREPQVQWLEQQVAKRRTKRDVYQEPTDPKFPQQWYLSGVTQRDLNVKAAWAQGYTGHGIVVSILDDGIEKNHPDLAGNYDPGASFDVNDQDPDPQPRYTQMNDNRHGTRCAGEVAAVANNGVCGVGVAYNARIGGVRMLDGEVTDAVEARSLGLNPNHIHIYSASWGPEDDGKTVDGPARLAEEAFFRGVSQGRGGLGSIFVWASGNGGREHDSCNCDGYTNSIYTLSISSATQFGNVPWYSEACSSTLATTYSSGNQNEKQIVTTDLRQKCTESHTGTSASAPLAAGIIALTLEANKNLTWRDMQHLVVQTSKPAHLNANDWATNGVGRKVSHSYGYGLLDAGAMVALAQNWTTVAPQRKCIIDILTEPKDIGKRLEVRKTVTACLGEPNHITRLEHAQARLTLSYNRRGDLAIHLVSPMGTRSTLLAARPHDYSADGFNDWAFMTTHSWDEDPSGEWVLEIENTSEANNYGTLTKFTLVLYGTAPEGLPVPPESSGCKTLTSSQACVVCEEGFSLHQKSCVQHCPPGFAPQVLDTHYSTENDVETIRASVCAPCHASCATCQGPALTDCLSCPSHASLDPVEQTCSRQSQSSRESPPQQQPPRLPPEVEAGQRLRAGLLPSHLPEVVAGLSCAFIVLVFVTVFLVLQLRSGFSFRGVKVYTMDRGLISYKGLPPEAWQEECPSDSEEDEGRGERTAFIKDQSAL

Row | Sequence | furin cleavage Z-score (7.5 min) | furin cleavage Z-score (15 min) | furin cleavage Z-score (30 min)
1 | CASNPCSAHLAGNASASA [HC2501] | 0.199 (inactive) | 0.64 (inactive) | 0.644 (inactive)
2 | CASLERHLRSAGNASASA [FS-1413] | 3.94 (active) | 4.91 (active) | 3.46
3 | CAGDNRHLRSAGNASASA [FS-779] | 0.602 (inactive) | 0.112 (inactive) | -0.651 (inactive)
4 | CAIRFRHLRSAGNASASA [FS-1536] | 2.94 | 3.49 | 3.84 (active)
5 | CANTARQRRAAGNASASA [FS-1548] | 10.2 (active) | 11.6 (active) | 8.92 (active)
6 | CAYRARQRRAAGNASASA [FS-1295] | 6.02 (active) | 5.59 (active) | 4.76 (active)
7 | CAYRARLSRGAGNASASA [FS-636] | 0.776 (inactive) | 2.55 | 2.96
8 | CATTPCSGYWAGNASASA [HC1909] | 0.299 (inactive) | 1.62 | -0.123 (inactive)
9 | CAAIKWEYVVAGNASASA [HC517] | -0.197 (inactive) | -3.37 (inactive) | -0.457 (inactive)
10 | CAVVHCSMSYAGNASASA [HC2035] | -0.95 (inactive) | -0.538 (inactive) | -0.331 (inactive)
11 | CADVSRNARHAGNASASA [FS-1625] | 3.37 | 3.82 (active) | 3.7 (active)
12 | CAVGGVLAALAGNASASA [HC992] | -0.486 (inactive) | -0.617 (inactive) | -1.61 (inactive)
13 | CAEVVTSTWHAGNASASA [HC2255] | 1.36 | -3.35 (inactive) | 0.0251 (inactive)
14 | CAVTGGSAGHAGNASASA [HC354] | 0.0621 (inactive) | -1.5 (inactive) | -0.849 (inactive)
15 | CAVSFRVGLHAGNASASA [HC1233] | -0.575 (inactive) | 0.122 (inactive) | 1
16 | CAVGQLFTFSAGNASASA [HC304] | 0.324 (inactive) | -1.01 (inactive) | -1.31 (inactive)
17 | CAVGQRQARHAGNASASA [FS-965] | 4.69 (active) | 5.78 (active) | 5.69 (active)
18 | CAVVTSTWVLAGNASASA [HC988] | -0.433 (inactive) | -1.05 (inactive) | -0.901 (inactive)
19 | CAVVHRFARHAGNASASA [FS-107] | 10.1 (active) | 9.64 (active) | 8.96 (active)
20 | CAVMHRVARHAGNASASA [FS-1431] | 10.4 (active) | 9.27 (active) | 9.21 (active)
21 | CATWGADTAAAGNASASA [HC653] | -1.68 (inactive) | -0.657 (inactive) | 0.025 (inactive)
22 | CATINYTIFKAGNASASA [HC471] | -0.464 (inactive) | -1.13 (inactive) | -1.75 (inactive)
23 | CAKIMSGEVPAGNASASA [HC1094] | 0.645 (inactive) | -1.21 (inactive) | -1.34 (inactive)
24 | CACVREGNASAGNASASA [HC275] | -1.21 (inactive) | -1.14 (inactive) | -0.496 (inactive)
25 | CATGRRKGRSAGNASASA [FS-1290] | 10.3 (active) | 12.1 (active) | 8.69 (active)
26 | CAPCERKGRSAGNASASA [FS-1379] | 5.38 (active) | 8.32 (active) | 6.45 (active)
27 | CATGRGKPGIAGNASASA [HC906] | -0.769 (inactive) | 0.329 (inactive) | 1.63
28 | CAYCFTPSPVAGNASASA [HC414] | -0.826 (inactive) | -2.21 (inactive) | -2.26 (inactive)
